Holding throughout (conditions): Compound Concentration (nM):1000
Assay [1] concerns T1, DLK.
T1 construct: gene MAP3K12

The subject of assay [2] is T2, DMPK2.
T2 construct: gene CDC42BPG

The test system of assay [3] is DMPK.
Assay [4] relates to T3, DRAK1.
T3 construct: gene STK17A

The subject of assay [5] is T4, DRAK2.
T4 construct: gene STK17B

In assay [6] the test system is DYRK1A.
The subject of assay [7] is DYRK1B.
Assay [8] deals with DYRK2.
For assay [9], the system named is EGFR(E746-A750del).
Assay [10] has as its system EGFR(G719C).
Assay [11] relates to EGFR(G719S).
For assay [12], the system named is EGFR(L747-E749del, A750P).
In assay [13] the test system is EGFR(L747-S752del, P753S).
Assay [14] has as its system EGFR(L747-T751del,Sins).
Assay [15] has as its system EGFR(L858R).
In assay [16] the test system is EGFR(L858R,T790M).
Assay [17] relates to EGFR(L861Q).
Assay [18] concerns EGFR(S752-I759del).
For assay [19], the system named is EGFR(T790M).
Assay [20] has as its system EGFR.
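Further: KINOMEscan scanMAX binding as percent activity remaining versus control; lower means stronger binding.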

`Nc1ncnc2occ(-c3ccc(NC(=O)Nc4cc(C(F)(F)F)ccc4F)cc3)c12` [GW770249X]: the “Percent Control” value is 90% in assay [1]; 96% in [2]; 100% in assay [3]; 100% in assay [4]; 96% in assay [5]; 100% in assay [6]. For the same compound, the “Percent Control” value is given as 100% in assay [7]; 86% in [8]; 91% in assay [9]; 89% in assay [10]; 87% in assay [11]; 88% in [12]. For the same compound, the “Percent Control” value in assay [13] came out at 93%; in assay [14], 100%; in assay [15], 100%; in [16] it was 96%; in assay [17], 79%; in [18], 89%. The “Percent Control” value turned out to be 80% in assay [19] and 100% in assay [20].

Turning to `COc1cc(/C=N/Nc2ncnc3[nH]ncc23)ccc1O` [GW578748X], the “Percent Control” value was 71% in [1]; 100% in assay [2]; 100% in [3]; 7% in assay [4]; 9.9% in [5]; 12% in [6]. For the same compound, the “Percent Control” value in assay [7] is 69%; in assay [8] it was 2.5%; in assay [9] it was 90%; in [10], 52%; in [11], 62%; in [12] it was 78%. The “Percent Control” value in assay [13] stood at 100%; in assay [14], 78%; in [15] it was 90%; in [16] it was 72%; in [17] it was 64%; in [18], 86%. Besides, the “Percent Control” value in [19] stood at 48%; in [20], 75%.

Take `COc1ccc2cc(-c3c(-c4ccncc4)nc(-c4ccc(S(C)(=O)=O)cc4C)n3C)ccc2c1` [SB-633825]: the “Percent Control” value in assay [1] was determined as 84%; in assay [2], 41%; in assay [3] it was 100%; in [4], 93%; in assay [5] it was 79%; in assay [6], 77%. Further, the “Percent Control” value in assay [7] was 100%; in [8], 70%; in assay [9] it was 57%; in assay [10], 66%; in assay [11] it was 84%; in assay [12] it was 78%. In addition, the “Percent Control” value in assay [13] is 70%; in [14] it was 70%; in assay [15] it was 63%; in [16] it was 38%; in assay [17], 41%; in assay [18], 93%. Further, the entries for the “Percent Control” value in assay [19] and in assay [20] were 40% and 74%, respectively.

For the compound `COc1ccccc1-c1cc(/C=C2\C(=O)Nc3ncc(Br)cc32)cc(Br)c1O` [GW442130X], the “Percent Control” value in assay [1] is on record as 100%; in [2] it was 100%; in assay [3], 100%; in assay [4], 85%; in assay [5], 100%; in assay [6], 59%. Moreover, the “Percent Control” value in assay [7] is listed as 68%; in assay [8], 95%; in [9] it was 100%; in assay [10] it was 100%; in assay [11], 100%; in assay [12] it was 100%. Further, the “Percent Control” value in assay [13] was found to be 88%; in [14], 100%; in assay [15], 100%; in [16], 85%; in assay [17] it was 100%; in assay [18] it was 100%. Besides, the “Percent Control” value in assay [19] was 72%; in [20] it was 100%.

Regarding `COC(=O)Nc1nc2ccc(Oc3ccc(NC(=O)Nc4cc(C(F)(F)F)ccc4F)cc3)cc2s1.Cl` [GW693917A], the “Percent Control” value was determined as 64% in assay [1]; 73% in assay [2]; 100% in assay [3]; 100% in assay [4]; 99% in assay [5]; 82% in assay [6]. In addition, the “Percent Control” value is recorded as 100% in assay [7]; 62% in assay [8]; 88% in [9]; 98% in [10]; 83% in assay [11]; 86% in assay [12]. Also, the “Percent Control” value in assay [13] turned out to be 95%; in assay [14], 100%; in assay [15], 78%; in [16] it was 95%; in assay [17] it was 100%; in assay [18] it was 100%. The “Percent Control” value is 68% in [19] and 90% in assay [20].

For `CN1CCN(C(=O)c2ccc(NC(=O)Nc3ccc(N(C)c4ccnc(Nc5ccc(CS(C)(=O)=O)cc5)n4)cc3)cc2)CC1.Cl` [GW830263A], the “Percent Control” value in assay [1] turned out to be 30%; in assay [2], 64%; in assay [3], 100%; in assay [4] it was 100%; in assay [5], 100%; in assay [6], 62%. For the same compound, the “Percent Control” value in assay [7] is reported as 91%; in [8], 75%; in assay [9], 87%; in assay [10], 95%; in assay [11], 100%; in assay [12], 99%. The “Percent Control” value was 78% in [13]; 100% in assay [14]; 92% in assay [15]; 55% in [16]; 92% in assay [17]; 100% in [18]. Further, the “Percent Control” value in [19] amounted to 54%; in assay [20], 100%.

`NS(=O)(=O)c1ccc(N/N=C2\C(=O)Nc3ccc(C(=O)NCCc4c[nH]cn4)cc32)cc1` [GW300660X]: the “Percent Control” value in [1] was determined as 100%; in assay [2], 100%; in assay [3], 100%; in assay [4], 3.8%; in assay [5], 12%; in assay [6], 50%. The “Percent Control” value in [7] was found to be 100%; in assay [8] it was 11%; in assay [9], 100%; in assay [10], 100%; in [11], 73%; in [12] it was 100%. In addition, the “Percent Control” value in assay [13] came out at 100%; in assay [14], 100%; in assay [15] it was 100%; in [16], 99%; in [17] it was 85%; in [18] it was 97%. For the same compound, the “Percent Control” value came out at 95% in [19] and 99% in assay [20].

Turning to `COc1ccc(COc2ccc(Cc3cnc(N)nc3N)cc2OC)cc1` [GW632580X], the “Percent Control” value is 97% in assay [1]; 100% in assay [2]; 100% in assay [3]; 100% in assay [4]; 100% in assay [5]; 88% in assay [6]. For the same compound, the “Percent Control” value in assay [7] turned out to be 100%; in assay [8], 81%; in [9], 100%; in assay [10], 85%; in [11], 61%; in [12], 100%. In addition, the “Percent Control” value in assay [13] is 75%; in [14], 99%; in assay [15] it was 86%; in [16] it was 98%; in assay [17] it was 61%; in assay [18], 85%. Besides, the “Percent Control” value in assay [19] amounted to 69%; in assay [20], 92%.

In the case of `COc1cccc(-n2ncc3c(N/N=C/c4ccncc4)ncnc32)c1` [GW784752X], the “Percent Control” value in [1] came to 82%; in assay [2], 100%; in [3], 100%; in assay [4], 73%; in assay [5], 87%; in assay [6] it was 18%. In addition, the “Percent Control” value in assay [7] turned out to be 95%; in assay [8] it was 17%; in [9], 75%; in assay [10], 90%; in assay [11], 59%; in assay [12] it was 96%. The “Percent Control” value in [13] is 81%; in [14] it was 100%; in [15], 75%; in [16], 96%; in assay [17], 77%; in assay [18], 87%. The “Percent Control” value in assay [19] was found to be 100%; in assay [20], 75%.

As for `COc1cc(N2CCN(C(C)C)CC2)ccc1Nc1nc(Nc2ccc(F)cc2C(=O)NC[C@@H](O)CO)c2cc[nH]c2n1` [GSK1392956A], the “Percent Control” value in [1] came to 77%; in assay [2], 75%; in assay [3], 100%; in assay [4], 87%; in assay [5] it was 93%; in [6], 53%. Also, the “Percent Control” value in [7] is 75%; in [8] it was 24%; in [9], 74%; in [10], 94%; in assay [11], 87%; in [12], 83%. Moreover, the “Percent Control” value is given as 71% in [13]; 94% in assay [14]; 73% in assay [15]; 7.6% in [16]; 60% in assay [17]; 86% in assay [18]. Moreover, the entries for the “Percent Control” value in [19] and in [20] were 4.4% and 76%, respectively.

Values taken from article PMC7826789 (International Journal of Molecular Sciences, 2021).
